Gal4-VP16 FLuc: inhibits Gal4-VP16 luciferase reporter, ROR gamma counter-screen; Drosophila S2 Gal4-VP16 UAS-luciferase, luminescence, 20 h; Potency, µM (titrated, usually from 53.6 µM), for inactives: at the highest dose activity, negative = inhibition, hits mostly inhibitors; 310,000 tested, 3.5% active; AID 2546;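 note: Gal4-VP16 expression switched on by copper sulfate through the metallothionein promoter; nearly all actives have a fitted effect of over 50% in size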
RORg inh: blocks mouse ROR gamma transcriptional activity. AID 2551. P51450. 310,000 tested, 5.4% active. Potency, µM (series often up to 53.6 µM), for inactives: at the highest dose activity change, negative = inhibition, usual class: inhibitors. Drosophila S2 Gal4-RORgamma UAS-luciferase reporter, 20 h; note: nearly all actives have a fitted effect of over 60% in size
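A Gal4/UAS one-hybrid system in insect cells: metallothionein-promoter Gal4–ROR gamma fusion plus Photinus luciferase reporter. Copper sulfate 700 uM final, 20 hr ambient incubation, luminescent detection after 10 min with reagent.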
DT40 TDP1 no CPT: qHTS for Inhibitors of human tyrosyl-DNA phosphodiesterase 1 (TDP1): qHTS in cells in absence of CPT | DT40 Tdp1-/- hTDP1 cells, no CPT, ATP luminescence, 48 h | Potency, µM (series often up to 46.2 µM), for the others: at the highest dose activity change, negative = growth inhibition, actives largely listed as inhibitors | 420,000 tested, 15% active | AID 686978, 2013; note: nearly all actives have a fitted effect of over 55% in size
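No-CPT arm: Tdp1-/-;hTDP1 DT40 cells (400/well) plus compounds, incubated ≥48 hr at 37 °C. Readout CellTiter-Glo luminescence.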
12-LOX inh: ALOX12 (human) lipoxygenase inhibition | purified 12hLO, xylenol orange hydroperoxide absorbance | 580,000 tested, 1.1% active | Potency, µM (doses to about 108 µM), inactives show top-dose activity change, negative = inhibition, usual class: inhibitors
Target sequence (P18054 whole entry, looked up): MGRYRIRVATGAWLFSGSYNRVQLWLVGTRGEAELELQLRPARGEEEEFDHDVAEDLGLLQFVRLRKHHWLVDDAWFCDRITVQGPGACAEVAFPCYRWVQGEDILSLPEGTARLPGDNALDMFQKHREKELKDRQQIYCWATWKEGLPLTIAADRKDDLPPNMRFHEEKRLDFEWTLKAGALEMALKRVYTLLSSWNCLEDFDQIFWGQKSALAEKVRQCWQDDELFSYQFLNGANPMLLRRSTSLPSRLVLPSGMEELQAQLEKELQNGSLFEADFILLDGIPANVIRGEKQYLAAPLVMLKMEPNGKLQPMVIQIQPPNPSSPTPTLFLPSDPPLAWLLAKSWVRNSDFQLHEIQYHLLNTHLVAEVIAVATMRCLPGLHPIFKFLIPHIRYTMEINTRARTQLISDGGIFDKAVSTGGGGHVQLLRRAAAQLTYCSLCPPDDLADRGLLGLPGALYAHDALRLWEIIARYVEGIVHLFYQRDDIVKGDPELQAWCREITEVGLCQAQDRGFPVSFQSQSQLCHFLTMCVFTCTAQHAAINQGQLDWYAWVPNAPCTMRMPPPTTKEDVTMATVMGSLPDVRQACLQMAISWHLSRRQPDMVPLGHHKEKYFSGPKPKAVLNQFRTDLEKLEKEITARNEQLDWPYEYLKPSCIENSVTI
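Purified human 12hLO (150 nM final) in 25 mM Hepes, 0.01% Triton X-100, pH 7.0 was preincubated 15 min at room temperature with compound. Then 40 uM arachidonic acid was added, 30 min. Hydroperoxide was read by Fe-XO absorbance ratio 573/405 nm.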
ELG1 DNA repair: ELG1-dependent DNA repair inhibition; 330,000 tested, 2.3% active; Potency, µM (titrated, usually from 46.1 µM), inactives show at the top dose activity change, negative = inhibition, most hits filed as inhibitors; HEK293T ELG1-luciferase reporter, luminescence, 16 h; DNA damage induced by 5-fluorouridine; note: nearly all actives have a fitted effect of over 55% in size
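Reporter activity after DNA damage by 5-fluorouridine is monitored. Compound-treated cells incubate 16 hr at 37 °C, then ONE-Glo is added for 30 min before luminescence reading.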
TDP1 cell CPT: DT40-hTDP1 cell growth loss with CPT | Potency, µM (top dose mostly 46.2 µM), for inactives: top-dose activity change, negative = growth inhibition, usual class: inhibitors | 420,000 tested, 12% active | chicken DT40 Tdp1-/-;hTDP1 cells + 20 nM CPT, ATP luminescence, 48 h | AID 686979; note: nearly all actives have a fitted effect of over 55% in size
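Cell growth measured by CellTiter-Glo luminescence after a minimum 48 h, 37 C compound exposure with 20 nM CPT in Tdp1-knockout DT40 cells stably expressing hTDP1, seeded 400/well; qHTS titration format.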
Numbers without * were called inactive; u = inconclusive; x = no result given; ! = not confirmed by another sample; [ ] = another dose, or the depositor's remark. Most compounds without a hit are left out; they make up all but 15% or so of the library. Calls come from the whole dose curve; as a rule, active = well fitted curve in the direction sought with a large enough effect; inconclusive = small, poorly fitted or top-dose-only effect, or another doubt; inactive = no such curve, though single readings can be large; an effect the other way counts as inactive or inconclusive. % is set by controls: 0 for no effect and ±100 for the full control effect; potency is the fitted concentration of half-maximal effect.

SMILES	Gal4-VP16 FLuc	RORg inh	DT40 TDP1 no CPT	12-LOX inh	ELG1 DNA repair	TDP1 cell CPT
CC1CC(C)CN(C(=O)C(NS(=O)(=O)c2ccc(Br)s2)c2ccccc2)C1 (centres undefined)	-21%	29%	15µM*	-18%	-15%	18µM*
O=C(c1cccc(Br)c1)N1CCN(c2ccccn2)CC1	x	x	-24%	u	x	-18%
O=S(=O)(Nc1ccc(-c2ccc(N3CCCC3)nn2)cc1)c1ccc(OC(F)(F)F)cc1	x	x	u	-27%	x	15µM*
Cc1ccc(S(=O)(=O)c2nc(-c3ccc(F)cc3)oc2N2CCN(c3ccccc3)CC2)cc1	x	x	18µM*	-8%	x	u
Cc1ccc(NC(=O)C(=O)NCCc2csc(-c3ccc(C(F)(F)F)cc3)n2)cc1C	x	x	x	-3%	x	x
O=S(=O)(Nc1nc2ccccc2nc1N1CCN(c2ncccn2)CC1)c1ccccc1	x	x	x	-22%	x	x
CNC(=O)NC(=O)CN1CCOC(c2ccc(F)cc2)C1 (centres undefined)	x	x	x	39%	x	x
COc1ccc(-c2nc(-c3cccc(C)c3)nc(N3CCN(C)CC3)c2C#N)cc1	-1%	-17%	16µM*	u	-10%	15µM*
Cn1c(=O)c2c(ncn2CC(=O)N(C2CC2)C2CCS(=O)(=O)C2)n(C)c1=O (centres undefined)	x	x	x	-1%	x	x
CCc1cc(=O)n(CC(=O)Nc2ccc(F)cc2)c(-c2ccccc2)n1	x	x	x	-27%	x	x
CCCNC(=O)c1ccc(C)c(NC(=O)C2=C(C)OCCS2)c1	-10%	22%	-23%	10%	2%	19%
CC(=O)[C@H]1CC[C@H]2[C@@H]3C=CC4=CC(=O)CC[C@@]4(C)[C@@H]3CC[C@]12C	x	x	13µM*	-28%	1%	15µM*!
CCCCSCC(=O)NC12CC3CC(CC(C3)C1)C2	x	x	x	6%	x	x
COCCNC(=O)[C@@H]1C[C@H](Oc2ccccc2)CN1C(=O)c1sc(C)nc1C	x	x	x	34%	x	x
Cc1ccc(NC(=O)C2SC(=Nc3ccccc3)C(C(=O)Nc3ccc(Cl)cc3)=C2N)cc1 (centres undefined)	-1%	13%	18µM*	x	u	6.5µM*
C=CCn1c2ccccc2c2nnc(SCCN3CCOCC3)nc21	-3%	2%	u	u	-21%	-26%
O=C1NCCCCCCN(Cc2ccncc2)[C@@H]2CN(S(=O)(=O)Cc3cccc(F)c3)CC[C@H]12	x	x	x	8%	x	x
COc1ccc(C(=O)NCCn2cc(SCC(=O)Nc3nnc(C)s3)c3ccccc32)cc1	x	x	u	-19%	x	u
CC(CC(=O)Nc1ccc2c(c1)c(=O)n(C)n2-c1ccccc1F)c1ccccc1 (centres undefined)	x	x	5.8µM*	-6%	x	6.5µM*
COc1ccc2c(c1)c(C)cc[n+]2Cc1ccccc1	-24%	26%	1.6µM*	9%	15%	2.6µM*
CCCn1nc(C(=O)OCc2ccc(C#N)cc2)c2ccccc2c1=O	x	x	x	-45%	x	x
Cc1ccc(C)c(S(=O)(=O)N2CCCC2CNC(=O)C(=O)NCc2ccccc2C)c1 (centres undefined)	x	x	u	0%	15µM*	u
O=C(N/N=C\c1ccncc1)c1ccccc1O	u	11µM*	-4%	-1%	u	24%
Cc1cc(=O)n(CC(=O)Nc2ccc(F)cc2)c(N2CCC(C)CC2)n1	x	x	x	10%	x	x
COc1cc(/C=C/C(=O)c2ccc(O)cc2O)ccc1O	-24%	u	x	u	x	x
CCCCCc1c(-c2ccc(F)cc2)ncn1CCc1ccccc1OC	x	x	18µM*	-39%	x	9.2µM*
COc1cc(/C=C(\C#N)c2nc3ccccc3s2)cc([N+](=O)[O-])c1O	-6%	-23%	16µM*	u	u	u
CCCCC1=CC2=CC(=O)C(C)(OC(=O)CC)C(=O)C2=CN1c1ccc(OC)cc1 (centres undefined)	3%	-32%	u	207%	-2%	26µM*
